# Reference: PubChem BioAssay AID493174 (National Center for Advancing Translational Sciences (NCATS), 2011)
# Records with an inconclusive call do not appear. Calls of active or inactive are those of the source. Calls follow the shape of the dose curve; as a rule, active = well fitted inhibition curve with a large enough effect; inconclusive = small, poorly fitted or top-dose-only effect; inactive = flat fitted curve, though single readings scatter.
# Experiment: Confirmatory Assay for General miRNAs Modulators and/or Inhibitors/Activators of miR-21: second round cherrypicks
# Conditions: HeLa miR-21 FLuc reporter, luciferase luminescence, 48 h
# Excerpt: MLPCN Grant: 1 R21 NS059478-01 Assay Provider: Qihong Huang, The Wistar Institute NCGC Assay Overview: MicroRNAs (miRNAs) are endogenously encoded small (~20-25 nucleotides), nonprotein-coding RNAs that are involved in post-transcriptional repression of target messenger RNAs (mRNAs) (Le and Hannon, 2004). Estimated to be involved in the regulation of 30% of all protein-coding mRNAs (Filipowicz et al., 2008), miRNAs play a significant role in many biological processes including cellular differentiation and tissue development (Ghildiyal and Zamore, 2009).
# NCGC Assay Protocol Summary: Reagents: HeLa cells stably expressing firefly luciferase (FLuc) under the control of a CMV promoter (upstream) and a miR-21 binding sequence directly downstream of the gene. These cells endogenously express miR-21. Control compounds used were compound C3 (provided by collaborator), N6-phenyladenosine (MP Biomedicals, 0215379625), and DMSO. Assay Summary: 6uL of HeLa miR-21-FLuc cells in assay buffer (DMEM, Invitrogen #21063-029; 10% FBS, HyClone #SH30071.03) were dispensed at 2000cells/well (3.3 x 10^5 cells/mL) into Greiner solid-white TC-treated 1536-well plates using a Multidrop Combi (Thermo Fisher Scientific). […] After a 15 minute incubation to allow for cell lysis, luciferase activity was measured using a ViewLux CCD imager (PerkinElmer), with an average exposure time of 2-12 seconds. […]
smiles,measurement,value
O=c1c2ccccc2nc(Cc2ccccc2)n1-c1ccccc1,Potency,14.2 µM (active)
